Pf growth 48h: P. falciparum growth inhibition at 48 hours (one generation) | P. falciparum luciferase growth in erythrocytes, 48 h | Potency, µM (titrated, usually from 28.7 µM), most hits filed as inhibitors | hit rate 5.9% among 310,000 | AID 504832
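Growth was read as firefly luciferase luminescence after a 48 h, 37 C, 5% CO2 exposure of compounds to reporter-bearing P. falciparum cultures (0.1% parasitemia, 2% hematocrit final) in Albumax-supplemented RPMI 1640.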
Shiga toxin inh: blocks Shiga toxin action in Vero cells. hit rate 9.2% among 290,000. inhibition, % at 38.7 µM. AID 2315. Vero cells, Shiga toxin protein synthesis inhibition reporter; in the data active = inhibition mostly above about 28%, no sharp cut-off; inactive = mostly below about 43%
Pf growth 96h: inhibits malaria parasite growth, 96 h | P. falciparum luciferase reporter growth, 96 h | Potency, µM (highest dose often 28.7 µM), hits mostly inhibitors | hit rate 6.9% among 320,000
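Infected RBCs, 2% Hct / 0.05% parasitemia final; luciferase-reporter P. falciparum; cpd 96 h, 37 C, 5% CO2; luciferase detection reagent; luminescence.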
NS1 function inh: inhibitors of influenza NS1 protein function; hit rate 0.4% among 270,000; Potency, µM (highest dose often 46.1 µM); AID 2326; calls by dose curve; also: actives are rising curves; nearly all actives have a fitted effect of over 50% in size
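S. cerevisiae expressing influenza A NS1, grown in glucose, washed, then diluted 1:100 into pH 6.0 -URA galactose medium with 23 nl compound. Growth recovery read as OD600; NS1-free strain serves as control.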
Cycloheximide cs: affects cycloheximide protein synthesis inhibition readout, counter-screen; AID 2314; max response, %; cell reporter, cycloheximide protein synthesis inhibition counterscreen; hit rate 12% among 300,000; in the data active = max response mostly above about 13%, no sharp cut-off; inactive = mostly below about 14%; also: read at 38.3 µM for the half of the compounds with a filed dose
A number is an active result; . = inactive; ? = inconclusive; / = no result shown. In the library only some 21% were active in any assay of this set; here they are far more common. Unless noted, calls follow the shape of the dose curve; as a rule, active = well fitted inhibition curve with a large enough effect; inconclusive = small, poorly fitted or top-dose-only effect, or another doubt; inactive = no such curve, though single readings can be large or run the other way.

SMILES | Pf growth 48h | Shiga toxin inh | Pf growth 96h | NS1 function inh | Cycloheximide cs
Cc1ccc(S(=O)(=O)N2CCC(C(=O)NCCN3CCCCCC3)CC2)cc1 | 11.7µM | . | . | . | .
CC1CCCCN1C(=O)C1CCN(S(=O)(=O)c2ccc(-n3cnnn3)cc2)CC1 (centres undefined) | ? | . | ? | . | .
Cc1cc(C)c(S(=O)(=O)Cc2ccccc2)c(OC(C)C)n1 | ? | . | 10.4µM | . | .
O=C(Nc1nc2ccccc2s1)c1cccc(S(=O)(=O)N2CCc3ccccc32)c1 | ? | . | ? | . | 14
Oc1[nH]c2ccccc2c1/C=N/c1nccs1 | . | . | . | . | 28
Nc1ccc2c(c1)Cc1cc([N+](=O)[O-])ccc1-2 | . | 66.8 | ? | / | 41.7
Cc1ccc(S(=O)(=O)N2CCCC2C(=O)NCc2ccncc2)cc1 (centres undefined) | . | . | ? | . | .
Cc1ccc(-c2noc(-c3ccccc3C(=O)N3CCOCC3)n2)cc1 | / | . | . | . | .
Cc1ccc(C(=O)N(CC(C)C)c2c(N)n(Cc3ccccc3)c(=O)[nH]c2=O)o1 | . | / | . | / | /
Cc1cccc(OCCC(=O)Nc2nnc(C)s2)c1 | . | . | . | / | .
COC(=O)c1nc2n(n1)C(c1ccc(OC)c(OC)c1OC)C1=C(CCCC1=O)N2 (centres undefined) | ? | . | . | . | .
CN(C)c1ccc(C(CNC(=O)COc2ccc(Cl)cc2)N2CCCC2)cc1 (centres undefined) | . | . | 6.57µM | . | .
O=C(Nc1ccc2oc(-c3ccccc3)nc2c1)c1ccccc1F | . | 59 | ? | . | 20
CC1CCCN(Cc2nc(Cc3ccccc3Cl)no2)C1 (centres undefined) | . | 37.7 | ? | . | 22.9
Cc1ccc(N=Cc2c(O)[nH]c3ccccc23)c([N+](=O)[O-])c1 | . | 64 | . | / | 22
COc1ccc(C2=NOC(C(=O)NCc3cccnc3)C2)cc1 (centres undefined) | . | . | ? | . | .
Cc1nn(C)cc1/C=N/NC(=O)c1ccco1 | . | 82 | . | . | 38
O=[N+]([O-])c1ccccc1N/N=C\c1ccccc1F | . | 51 | . | . | 48
Clc1ccc(-n2nnc(-c3cccnc3Cl)n2)cc1Cl | . | 53.7 | . | . | 34.9
O=[N+]([O-])c1ccccc1N/N=C\c1ccccc1Cl | . | 41 | . | . | 26
Cc1ccccc1S(=O)(=O)Cc1ccc(C(=O)NCCCN2CCCC(C)C2)o1 (centres undefined) | . | . | 2.33µM | . | .
O=C(c1cc[n+]([O-])cc1)N1CCc2c([nH]c3ccccc23)C1c1ccccc1Cl (centres undefined) | ? | . | . | . | .
CCCCn1c(N)c(N(CCOC)C(=O)C2CCN(C(=O)c3ccc(F)cc3)CC2)c(=O)[nH]c1=O | . | / | . | / | /
Cc1cc(Cl)c(S(=O)(=O)NC2CCCCC2)cc1OCC(=O)Nc1nncs1 | ? | . | . | . | .
Nc1nc(NC(=O)c2cccs2)nn1-c1ccccc1 | . | . | . | . | 30.3
SMILES | Pf growth 48h | Shiga toxin inh | Pf growth 96h | NS1 function inh | Cycloheximide cs
FC(F)(F)c1cccc(Cc2noc(CN3CCCC(CN4CCCC4)C3)n2)c1 (centres undefined) | 2.62µM | . | 9.28µM | . | .
COc1ccccc1CCC(=O)Nc1ccc2c(c1)CN(Cc1ccc(C)o1)CC2 | ? | . | ? | . | .
COc1ccc(-c2cc(=O)c3ccccc3[nH]2)cc1 | ? | . | ? | . | .
Cc1cc(C)c(C)c(S(=O)(=O)N2CCC(C(=O)Nc3ccncc3)CC2)c1C | ? | . | 13.1µM | . | .
CN1CCc2cccc3c2C1Cc1ccc(O)c(O)c1-3 (centres undefined) | ? | . | 10µM | ? | .
CN1CCN(C(=O)c2ccccc2-c2nc(-c3ccccc3)no2)CC1 | . | . | . | . | 21.6
CCCCC1C2=C(CC(C)(C)CC2=O)OC2=C1C(=O)CC(C)(C)C2 | ? | . | 12µM | . | .
CC(/C=N/NC(=O)c1cnccn1)=C\c1ccco1 | . | . | . | . | 31.8
Cn1c(=O)c2c(nc(NCC3CCCO3)n2Cc2cccc(Br)c2)n(C)c1=O (centres undefined) | . | . | . | . | .
CCOc1ccc(N=C2NN=C(c3cc(C)n(CC4CCCO4)c3C)CS2)cc1 (centres undefined) | ? | . | 2.1µM | . | .
Cc1ccc(NC(=O)c2sc3nc(C)cc(C)c3c2N)cc1 | . | 124.9 | . | . | 50.8
Cc1ccc(NS(=O)(=O)c2ccc3c(c2)oc(=O)n3C)cc1C | . | . | . | . | .
CC(=O)c1cc(C)ccc1OC(=O)c1ccco1 | . | . | . | . | .
CCc1ccc(N2CC(C(=O)Nc3cc(C)on3)CC2=O)cc1 (centres undefined) | . | . | . | . | .
Cc1ccc(S(=O)(=O)N2CCC(C(=O)N3CCCC3C(=O)N[C@@H](CC(C)C)C(=O)NCC(N)=O)CC2)cc1 (some centres undefined) | ? | . | 6.57µM | . | .
CCc1ccc(S(=O)(=O)Nc2ccc(-c3ccc4nncn4n3)cc2)s1 | . | / | ? | / | /
CCCCNC(=S)N/N=C/c1ccc(OCC(=O)Nc2c(C)cc(C)cc2C)c(OC)c1 | . | . | . | . | .
Cc1nn(-c2ccccc2)c(Cl)c1/C=N/NC(=O)c1ccc(CNc2ccccc2)o1 | ? | 44 | ? | . | 25
NC(=O)COC(=O)c1cccnc1Nc1ccccc1F | . | . | . | / | .
O=c1c(-c2ccc(O)cc2)coc2cc(OC3OC(CO)C(O)C(O)C3O)cc(O)c12 (centres undefined) | . | 67.6 | . | . | 22.0
Cc1cc(OCC(=O)NCC(c2ccc(F)cc2)N2CCOCC2)ccc1Cl (centres undefined) | 9.28µM | / | 9.28µM | / | /
NC(=O)CSc1nc2c(c(=O)n1-c1ccccc1)C1(CCCCC1)Cc1ccccc1-2 | . | . | 11.7µM | . | .
O=C(CSc1nnc(-c2ccco2)o1)c1ccc(O)cc1O | . | . | . | / | .
CC(=O)N1N=C(c2cccc([N+](=O)[O-])c2)OC1c1ccc(Cl)cc1Cl (centres undefined) | . | . | ? | . | .
CCC1CCCCN1C(=O)CCNS(=O)(=O)c1ccc2c(c1)oc(=O)n2C (centres undefined) | ? | . | 2.33µM | . | .
SMILES | Pf growth 48h | Shiga toxin inh | Pf growth 96h | NS1 function inh | Cycloheximide cs
Cc1ccc(C(C)(C)C)cc1S(=O)(=O)N1CCC(C(=O)N2CCN(c3ccc(O)cc3)CC2)CC1 | 3.7µM | / | 10.4µM | / | /
Cc1ccc(NC(=O)COC(=O)[C@H](C)N2C(=O)C3CC=CCC3C2=O)cc1S(=O)(=O)N(C)C (some centres undefined) | . | . | ? | / | .
COc1ccc2sc3ccccc3c(=O)c2c1 | . | 80.5 | . | . | 43.9
CCOc1cc(-c2noc(N)c2C(=O)OC)cc(OCC)c1OCC | . | . | 12µM | . | .
c1ccc2ncc(-n3cnnn3)cc2c1 | . | . | . | . | .
COc1cc(-c2noc(C)n2)cc(OC)c1OC | . | . | . | . | .
CCC1=C(OC(=O)N(CC)CC)N2C(=O)OC(=NCC(=O)OC)[C@]2(Cc2ccccc2)[C@H]2C1=CC[C@H]1C(=O)N(CC(=O)OC)C(=O)[C@H]12 | 12µM | . | ? | . | .
CCOC(=O)c1ccccc1NC(=O)c1ccc(Cl)c(S(=O)(=O)N2CCOCC2)c1 | / | / | / | . | /
O=C(NCCCn1ccnc1)c1cc(-c2ccc(Br)cc2)on1 | . | . | . | / | 28.5
c1ccn2cc(CSc3nnc4ccccn34)nc2c1 | / | 120 | . | . | 57
